These results are taken from PubChem BioAssay AID1852 (Sanford-Burnham Center for Chemical Genomics, 2009).

SMILES strings stand for the structures. The campaign covered roughly 2,500 compounds. About 1,100 (44%) were called active. The set was probably picked from earlier hits. The list shows a part of the results. Values without a mark were called inactive.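 How the source made its calls: active means inhibition above 50% at 4 µM in the single-point screen; inactive means inhibition of 50% or less.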

The experiment can be described thus: blockers of TNF-a NF-kB luciferase induction – cell-based, HEK293T NF-kB-Luc, luminescence, selectivity assay for NOD1/NOD2 signaling inhibitor project, primary screen (AID 1852). The settings on record: TNF-a induced, 14 h, at 4 µM, stronger effect = higher value.
As a reminder, the inhibition is the change of the read-out against control, counted positive when it falls. For the compound `Cn1nccc1C(=O)N1CCN(c2ccccc2F)CC1`, the inhibition was -23.6%.

For the compound `Cc1ccc(-c2nc(NC(=O)c3nn(C)cc3[N+](=O)[O-])sc2C)cc1`, the inhibition was 39.6%.

For `COc1ccc(C2C(C(=O)N3CCOCC3)CCC(=O)N2c2ccc(OC)cc2)cc1` (stereo not given), the inhibition is 17.2%.

In the case of `CCOC(=O)/C=C/S(=O)(=O)c1ccc(NC(C)=O)cc1`, the inhibition was 64% (active).

In the case of `CCOC(=O)c1sc2nc(CSc3ccccc3)[nH]c(=O)c2c1C`, the inhibition is -7.9%.

Consider `CC1=C(C(=O)OCc2ccc3c(c2)OCO3)C(c2ccccc2)NC(=O)N1` (stereo not given), for which the inhibition is 96.6% (active).

With `CCc1cccc(C)c1NS(=O)(=O)c1cccs1`, the inhibition was -2.7%.

Take `CCN1/C(=C/c2sc(-c3ccccc3C)c[n+]2C)Sc2ccccc21`: the inhibition is 95.5% (active).

For the compound `Cc1ccc(O)c(C(=O)c2cc(C#N)c3nc4ccccc4n3c2)c1`, the inhibition was 33%.

As to `COc1ccc2cc3c(N)nn(C(=O)Cc4c[nH]c5ccccc45)c3nc2c1`, the inhibition was 91.9% (active).

Turning to `CCC(=O)Nc1nc2ccccc2n1Cc1ccccc1Cl`, the inhibition is 75.1% (active).

Turning to `COc1ccc(-c2cn[nH]c2-c2ccc(OCc3ccccc3)cc2O)cc1`, the inhibition was 32.2%.

Turning to `CN1/C(=C/c2cc[n+](C)c3ccccc23)C=Cc2ccccc21`, the inhibition was 47.9%.

For `O=c1cc(-c2ccccc2Cl)oc2c([N+](=O)[O-])c(O)cc(O)c12`, the inhibition was 105% (active).

For the compound `COc1cccc(NC(=O)CSc2nc3ccccc3c(=O)n2C)c1`, the inhibition was 12.1%.

As for `COc1ccc(Cl)cc1NC(=O)CSc1nnc(Cc2cccn2C)n1-c1ccc(F)cc1`, the inhibition is 35.1%.

With `CCS(=O)(=O)c1ccc2oc(SCC(=O)NCc3ccccc3)nc2c1`, the inhibition was 36.5%.

For `COc1cccc(C(=O)Nc2sc3c(c2C(=O)O)CCCC3)c1`, the inhibition is 30.7%.

As for `O=C(Nc1nnc(S(=O)(=O)N2CCCCCC2)s1)c1ccc(Cl)cc1`, the inhibition is -43%.

With `COc1ccc2c(c1)c(C(C)=O)c(C)n2-c1ccc(C(C)=O)cc1`, the inhibition was 71.3% (active).

For `O=C(OCn1ncc(Br)c(Br)c1=O)c1ccc(F)cc1`, the inhibition was 86.5% (active).

As to `COC(=O)c1sccc1NC(=O)CSc1ccccc1NS(=O)(=O)c1cc(Cl)ccc1Cl`, the inhibition is 39%.

In the case of `Cc1ccc(C(=O)N2CCN(c3ccc(F)cc3)CC2)cc1S(=O)(=O)N1CCCCC1`, the inhibition is 43.8%.

Take `COc1ccc(N(C(=O)CCl)C(C(=O)NC2CCCCC2)c2cccnc2)cc1` (stereo not given): the inhibition is 87.1% (active).

With `COc1ccc(CC(=O)Nc2ccncc2Cl)cc1`, the inhibition was 54% (active).

As to `Cc1ccc(C(=O)NC(=C(Cl)Cl)S(=O)(=O)c2ccc(C)cc2)cc1`, the inhibition is 4.6%.

Turning to `O=C(CN(Cc1ccccc1)S(=O)(=O)c1ccc2c(c1)OCCO2)Nc1ccc2c(c1)OCCO2`, the inhibition was 8.4%.

`CC(/C=C/c1ccccc1)=N/NC(=O)c1cccc(Br)c1`: the inhibition was 13.3%.

Regarding `Cc1ccc(NC(=O)CN(c2ccc(Cl)cc2)S(=O)(=O)c2cc([N+](=O)[O-])ccc2Cl)c(C)c1`, the inhibition was -17.7%.

With `COc1cc(-c2n[nH]c(=S)n2-c2ccc(C)cc2)cc(OC)c1OC`, the inhibition is 2.4%.

With `CC(/C=C1\SC(=O)N(CCCC(=O)O)C1=O)=C\c1ccccc1`, the inhibition was 79.5% (active).

For the compound `CCn1c(SCc2nc3scc(-c4ccccc4)c3c(=O)[nH]2)nnc1-c1cccs1`, the inhibition is 1.6%.

On to `COc1ccc(CCNc2ncnc3sccc23)cc1OC`, for which the inhibition was 60.1% (active).

On to `Cc1ccc(-n2nc3c(=O)n(C(C)C(=O)NCCc4cccs4)nc(C)c3c2C)cc1` (stereo not given), for which the inhibition is 60.4% (active).

Turning to `CCOc1ccc(NC(=O)Nc2ccc3c(c2)N(C)C(=O)CS3)cc1`, the inhibition was 14.3%.

For `C/C(=N\NC(=O)c1cc(Br)ccc1O)c1ccccn1`, the inhibition is 25.1%.

For the compound `O=C(Nc1cc(C(F)(F)F)cc(C(F)(F)F)c1)Nc1cnn(-c2ccc([N+](=O)[O-])cc2)c1C(F)(F)F`, the inhibition was 48.5%.

On to `Cc1c([N+](=O)[O-])c2ccc(O)cc2n1-c1ccccc1`, for which the inhibition is 60.9% (active).

On to `Cc1c(C(=O)N/N=C/c2ccoc2)cccc1[N+](=O)[O-]`, for which the inhibition is -12.6%.

As for `Nc1nc(N)c2cc(Sc3ccc4ccccc4c3)ccc2n1`, the inhibition was 51.9% (active).

Consider `Nc1cc2ccncc2c2ccccc12`, for which the inhibition is 90.8% (active).

Turning to `CCc1nc(N2CCN(C(=O)CCl)CC2)c2c3c(sc2n1)CC(C)CC3` (stereo not given), the inhibition was 35.2%.

`COc1ccc(-c2cncnc2-c2ccc(OC)cc2O)cc1`: the inhibition was 79.8% (active).

`Cc1ccc(NC(=O)CSc2nc(C)c(Cc3ccccc3)c(=O)[nH]2)cc1`: the inhibition was 20%.

As to `COc1ccc(-n2cnc3c(sc4nc(N5CCOCC5)c5c(c43)CCCC5)c2=O)cc1`, the inhibition was 46.4%.

Turning to `Cc1cccc(CS(=O)(=O)c2ncc(Cl)c(C(=O)Nc3nnc(C(C)C)s3)n2)c1`, the inhibition is 84.2% (active).

As for `O=C(N/N=C/c1ccc([N+](=O)[O-])s1)c1cccc(Br)c1`, the inhibition was 66.8% (active).

`COc1ccc(S(=O)(=O)/N=C2\C=C(Nc3ccc(O)cc3)C(=O)c3ccccc32)cc1`: the inhibition is 101% (active).

Take `COc1ccc(CNC(=O)c2cc3c(C)nc4ccccc4c3o2)c(OC)c1`: the inhibition was 62.8% (active).

Regarding `COc1ccc(CCNC(=O)c2ccc3c(c2)N(Cc2ccccc2)CCS3)cc1OC`, the inhibition was -41.1%.

Turning to `COc1ccc(-c2csc(NC(=O)c3ccccc3NS(=O)(=O)c3ccc(F)c(F)c3)n2)cc1`, the inhibition is 82.3% (active).

For `CC(=O)n1cc(N(C(=O)CCl)c2ccccc2)c2ccccc21`, the inhibition was 95.3% (active).

`O=C(NC(NNc1ccc([N+](=O)[O-])cc1)(C(F)(F)F)C(F)(F)F)c1ccc(Cl)cc1`: the inhibition was 50.3% (active).

For `CCN1/C(=C/c2ccc3cc(C)cc(C)c3[n+]2CC)Sc2cc(C)ccc21`, the inhibition was 79.4% (active).

`C/C(=N\NC(=O)c1nnn(-c2nonc2N)c1CN(C)c1ccccc1)c1ccccc1O`: the inhibition was 92.8% (active).

With `Cc1ccc(CS(=O)(=O)c2ccc(C(=O)N3CCN(c4ccccn4)CC3)cc2[N+](=O)[O-])cc1`, the inhibition is 53% (active).

As for `O=C(CCl)Nc1cn(-c2ccccc2)nc1-c1ccc(F)cc1`, the inhibition was -16.2%.

As to `C/C(Cl)=C\Cn1c(O)c(N=NC(N)=S)c2ccccc21`, the inhibition is 35.2%.

In the case of `CC(C)c1nc(SCC(=O)Nc2nc3c(s2)CCCC3)c2ccccc2n1`, the inhibition was -69.4%.

For the compound `O=C(Nc1nnc(C2CC2)s1)c1cccc(S(=O)(=O)N2CCc3ccccc32)c1`, the inhibition is 9.3%.
